Assay outcomes as filed in PubChem BioAssay.
NS1 function inh – influenza NS1 inhibition; Potency, µM (highest dose often 46.1 µM); actives 0.4% (n = 270,000); calls by dose curve; further: actives are rising curves; nearly all actives have a fitted effect of over 50% in size
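Read-out: OD600 growth recovery of NS1-expressing budding yeast. Cells grown overnight at 30C in -URA glucose medium, washed, resuspended and diluted 1:100 in 2% galactose assay medium, pH 6.0. Same strain lacking NS1 served as positive control.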
Shiga toxin inh – blocks Shiga toxin action in Vero cells | inhibition, % at 38.7 µM | Vero cells, Shiga toxin protein synthesis inhibition reporter | actives 9.2% (n = 290,000); in the data active means inhibition mostly above about 28%, no sharp cut-off; inactive means mostly below about 43%
SARS PLP yeast – blocks SARS-CoV papain-like protease in a yeast assay; S. cerevisiae expressing SARS-CoV PLpro, growth rescue; Potency, µM (top dose mostly 32.9 µM), actives largely listed as activators; actives 0.19% (n = 330,000); AID 485353; calls by dose curve; further: nearly all actives have a fitted effect of over 55% in size
Pf growth 48h – inhibits P. falciparum growth in the first generation, 48 h. actives 5.9% (n = 310,000). P. falciparum luciferase growth in erythrocytes, 48 h. Potency, µM (highest dose often 28.7 µM), usual class: inhibitors
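Firefly luciferase activity from engineered P. falciparum reports growth; inhibitors lower the luminescent signal. Cultures contained 2% hematocrit erythrocytes at 0.1% final parasitemia.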
Pf growth 96h – P. falciparum growth inhibition at 96 hour, primary screen for plastid delayed-death inhibitors; P. falciparum luciferase reporter growth, 96 h; Potency, µM (series often up to 28.7 µM), most hits filed as inhibitors; actives 6.9% (n = 320,000); AID 504834
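Readout is luminescence from an integrated firefly luciferase in P. falciparum. Red cells, 2% hematocrit and 0.05% parasitemia final, were cultured with compound through two parasite generations (96 hours) at 37 C, 5% CO2.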
CHX counter – affects cycloheximide protein synthesis inhibition readout, counter-screen; cell reporter, cycloheximide protein synthesis inhibition counterscreen; actives 12% (n = 300,000); max response, %; AID 2314; in the data active means max response mostly above about 13%, no sharp cut-off; inactive means mostly below about 14%; further: read at 38.3 µM for the half of the compounds with a filed dose
Large screens that a line does not name were inactive. This is a sample that favours compounds with a hit; in the whole collection about 21% have one here. Unless noted, the call rests on the fitted dose curve; in most records, active means well fitted inhibition curve with a large enough effect; inconclusive means small, poorly fitted or top-dose-only effect, or another doubt; inactive means no such curve, though single readings can be large or run the other way.

CN(C(=O)c1cc(S(=O)(=O)N2CCOCC2)cs1)c1ccccc1	none
CCNc1ccc(C(=O)OCC)cc1NC(=O)c1cccc(N(C)C)c1	Pf growth 48h inconclusive
Cc1cc(-c2nc(-c3ccncc3)no2)ccc1[N+](=O)[O-]	Shiga toxin inh 88.5, CHX counter 32.8 (no result: Pf growth 48h)
O=C(NCCCn1ccnc1)c1ccccc1Br	Pf growth 96h inconclusive
CCN(C(=O)COC(=O)c1cnc(C)cn1)c1c(N)n(Cc2ccccc2)c(=O)[nH]c1=O	none (no result: NS1 function inh, Shiga toxin inh, CHX counter)
CN(C)S(=O)(=O)c1cccc(NC(=S)N/N=C/c2ccc(O)c(O)c2O)c1	none
Cc1cccc(-n2c(C)nc3cc(C(=O)NCc4ccc5c(c4)OCO5)ccc32)c1	Pf growth 96h inconclusive
O=S1(=O)c2cccc3cccc(c23)N1Cc1ccc(-c2nnco2)cc1	none (no result: Pf growth 96h)
CC(C)Oc1ccc(C(=O)Nc2nc3ccccc3[nH]2)cc1	CHX counter 25
CCN(CC)CC(O)COc1ccccc1C(=O)CCc1ccccc1 (stereo unspecified)	Pf growth 48h 1.5µM (no result: Pf growth 96h)
COc1ccccc1Nc1nc(NCC2CCCO2)c2ccccc2n1 (stereo unspecified)	Pf growth 48h inconclusive, Pf growth 96h 1µM
Nc1nncn1C(=O)CCCOc1ccccc1	none
CCOC(=O)N1CCN(C(=O)CNC(=O)c2ccc(Cl)cc2)CC1	none
COCC(C)NC(=O)c1cc(S(=O)(=O)N2CCCCC2)ccc1N1CCOCC1 (stereo unspecified)	none
CCN(CC)CCCNC(=O)c1cc2c(-c3cccc(OC)c3)nn(C)c2s1	Pf growth 48h 8.3µM
CCCn1c(SCC(=O)N2c3ccccc3CCc3ccccc32)nc2c1c(=O)n(C)c(=O)n2C	Pf growth 48h 15µM
Cc1ccc2nc(-c3ccc(N4C(=O)CC(N5CCC(C(N)=O)CC5)C4=O)cc3)sc2c1 (stereo unspecified)	CHX counter 26
CCOC(=O)Cn1cncc1-c1ccc([N+](=O)[O-])cc1	Shiga toxin inh 84, CHX counter 72
O=C(Nc1ccccc1Cl)c1cc2ccccc2o/c1=N\O	Shiga toxin inh 123, CHX counter 41
COC(=O)c1ccc(NC(=O)NC2CCCCC2)cc1	Shiga toxin inh 110, CHX counter 41
CN1CCN(C(=O)CSc2nc(-c3cccs3)ccc2C#N)CC1	none (no result: Pf growth 96h)
CCOc1ncccc1C(=O)OCC(=O)c1ccccc1	none
Cn1nc(-c2ccccn2)nc2c(=O)n(C)c(=O)nc1-2	Pf growth 48h 2.9µM, Pf growth 96h 2.9µM
Oc1cc(O)cc(/C=C/c2ccc(O)cc2O)c1	none (no result: NS1 function inh, Shiga toxin inh, CHX counter)
CCN(CC(=O)Nc1c(F)cccc1F)C(=O)c1ccc2c(c1)OCO2	none (no result: NS1 function inh, Shiga toxin inh, CHX counter)
COc1ccc(COc2ccc3c(C)cc(=O)oc3c2)cc1	Shiga toxin inh 134, Pf growth 96h inconclusive, CHX counter 67
COc1cc(/C=N/OCC(=O)Nc2ccc(OC(F)F)cc2)ccc1OCc1ccccc1	CHX counter 45.5
Nc1nc(-c2ccc(Br)cc2)cc(C(F)(F)F)n1	none (no result: Pf growth 48h)
O=C(NNC(=O)c1ccco1)c1ccccc1	CHX counter 19
CN(CC(=O)NCCc1ccc(S(N)(=O)=O)cc1)CC(=O)Nc1cccc(F)c1	none (no result: NS1 function inh, Shiga toxin inh, CHX counter)
CC(C)CCNC(=O)C(C)N(Cc1ccc(F)cc1)C(=O)c1ccc(CN2CCCCC2)o1 (stereo unspecified)	none
COc1cccc(Nc2nc(N)nc(C(F)(F)F)n2)c1	none
Nc1ccc(N=Nc2ccccc2)c2ccccc12	NS1 function inh inconclusive, CHX counter 22
C/C(=N\Nc1nc(C)cc(-c2ccccc2)n1)c1ccc(C)o1	Pf growth 48h 13.1µM, Pf growth 96h 1.04µM
CC(=O)Nc1ccc(S(=O)(=O)NCCC(=O)OC(C)C(=O)NC2(C#N)CCCCC2)cc1 (stereo unspecified)	none (no result: NS1 function inh, Shiga toxin inh, CHX counter)
COc1cccc(/C=C2\N=C3CCCCCN3C2=O)c1	Shiga toxin inh 106.4, CHX counter 51.8 (no result: Pf growth 48h)
COc1ccc(CCNC(=O)COc2nncc3ccccc23)cc1	none (no result: NS1 function inh)
COc1cccc(C(=O)NC(=S)Nc2ccccc2N2CCCC2)c1	Pf growth 48h inconclusive, Pf growth 96h inconclusive, CHX counter 17
COc1ccc(-c2oc3ccccc3c2C#CC(C)(C)O)cc1	Pf growth 48h inconclusive, Pf growth 96h 1.85µM (no result: NS1 function inh, Shiga toxin inh, CHX counter)
Cc1[nH]c2ccccc2c1C1=NNC(=Nc2ccc(F)cc2)SC1	NS1 function inh inconclusive, Pf growth 48h inconclusive, Pf growth 96h 8.3µM
CC(C)(C)OC(=O)C[C@H]1C/C=C\C[C@@H](CC(=O)N(CCO)Cc2ccccc2)C(=O)N[C@@H](Cc2ccccc2)COC1=O	none (no result: NS1 function inh, Shiga toxin inh, Pf growth 48h, Pf growth 96h, CHX counter)
Cc1cc(C(=O)Nc2cccc(-c3ccc(N4CCOCC4)nn3)c2)ccc1[N+](=O)[O-]	Pf growth 48h inconclusive, Pf growth 96h 10µM (no result: NS1 function inh, Shiga toxin inh, CHX counter)
C/C(N)=C(/C#N)C(=O)CSc1nnc(Nc2c(C)cccc2C)s1	NS1 function inh inconclusive, Pf growth 48h inconclusive, Pf growth 96h 11.7µM
CC(=O)c1cc(C)ccc1OC(=O)c1cccnc1	Pf growth 96h 9.28µM
COc1ccccc1NC(=O)C(=O)NCC(c1ccco1)N1CCc2ccccc21 (stereo unspecified)	Pf growth 48h 12µM, Pf growth 96h inconclusive (no result: NS1 function inh, Shiga toxin inh, CHX counter)
O=C(Nc1ccc(CN2CCOCC2)cc1)c1cccc(-c2cc3ccccc3oc2=O)c1	Pf growth 48h inconclusive
COC(=O)c1sc2nc(-c3ccco3)ccc2c1N	Shiga toxin inh 93, CHX counter 68
CCC(=O)Nc1ccc(NC(=O)Cc2ccccc2)cn1	none (no result: Pf growth 96h)
CCn1cc(C(=O)O)c(=O)c2cc(F)c(N3CCNC(C)C3)c(F)c21 (stereo unspecified)	none (no result: Shiga toxin inh, SARS PLP yeast, Pf growth 48h, Pf growth 96h, CHX counter)
CCCN1CCC(NC(=O)CC2C(=O)NCCN2Cc2ccccc2C)CC1 (stereo unspecified)	Pf growth 96h 10µM
c1ccc(Sc2cnc3ccccc3n2)cc1	Shiga toxin inh 108, CHX counter 64 (no result: SARS PLP yeast)
N/C(CN1CCCC1=O)=N\OC(=O)c1ccc(Cl)cc1	Pf growth 96h 12µM, CHX counter 15
C=CCn1c(C)cc(C)c(C#N)c1=O	none
O=C(Nc1cccc(S(=O)(=O)NC2=NCCC2)c1)c1ccc(=O)[nH]c1	none (no result: NS1 function inh, Shiga toxin inh, CHX counter)
Cc1cccc2c1cnn2C(=O)Nc1cc(F)ccc1F	Shiga toxin inh 59, CHX counter 40
COc1ccc(NC(=O)c2cccnc2)cc1	Pf growth 96h inconclusive
CCCC1c2c(ccc3ccccc23)Oc2ccc3ccccc3c21	none (no result: Shiga toxin inh, SARS PLP yeast, Pf growth 48h, Pf growth 96h, CHX counter)
CCc1ccc(NC(=O)CNCc2ccc(OC)c(OC)c2)cc1	none (no result: Pf growth 48h)
COc1ccc(-c2cc(C)no2)cc1S(=O)(=O)NCC(C)c1ccccc1 (stereo unspecified)	Pf growth 48h inconclusive, Pf growth 96h inconclusive
COc1cc(/C=N/NC(=O)c2c(C)nc3ccc(Cl)cn23)cc(OC)c1OC	none
O=C(NCc1cccc(Cl)c1)C1CCC(=O)N(CC2CCCCC2)C1 (stereo unspecified)	Pf growth 96h 14.7µM
